Compound activity deposited in PubChem by University of Kansas High Throughput Screening Laboratory.
mHTT-CaM PPI inh: mutant huntingtin-calmodulin interaction inhibitors – biochemical, AlphaScreen, primary screen. AlphaScreen His-mHTT/GST-CaM binding, luminescence. inhibition, % at 15 µM. P42858. 190,000 compounds, 3.6% hits;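 note: 0% = both proteins with DMSO and 100% = one protein alone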
Pf apPOL block: Pf-apPOL inhibitors, biochemical, fluorescence; AID 1794808, 2022; Recombinant Pf-apPOL, molecular beacon fluorescence, 1.5 h; inhibition, % at 10 µM; 210,000 compounds, 0.25% hits
* hit, by the source's call; . = no result given; ! = not confirmed by another sample. An excerpt weighted towards active compounds, which were near 3.6% of everything screened. Cut-off read from the data, not from the text of the source: active = inhibition above about 50%; inactive = the rest.

SMILES	mHTT-CaM PPI inh	Pf apPOL block
CCn1c2ccccc2c2cc(C3C(C#N)=C(N)Oc4n[nH]c(COC)c43)ccc21 (stereo not drawn)	65*	-8
N#CCCc1cccc(NC(=O)c2cc3n(n2)C(C(F)(F)F)CC(c2ccc(Cl)cc2)N3)c1 (stereo not drawn)	74*	0
N#CC1=C(N)N(c2ccc(Br)cc2)C2=C(C(=O)CCC2)C1c1ccsc1 (stereo not drawn)	8	0
O=C(NC1CCCC(O)C1)c1ccccc1Br (stereo not drawn)	-9	-4
CC(C)CC(=O)N1CCN(CC2CC=CCC2)CC1 (stereo not drawn)	4	91*
Cc1ccc2c(c1)-c1c(ssc1=Nc1cc(Cl)ccc1Cl)C(C)(C)N2	98*	.
O=[N+]([O-])c1ccccc1C1Nc2ccc(Br)cc2C2C=CCC21 (stereo not drawn)	57*	-25
Cc1ccccc1CNC(=O)C1(C)CCCN(C(=O)NCCc2ccccc2)C1 (stereo not drawn)	-9	0
CN1CCN(C2=NC(=O)/C(=C/c3ccccc3)S2)CC1	2	-7
O=C(c1ccsc1)N1CCn2c(nnc2-c2ccccc2)C1	-9	1
COc1cccc(N2C(=O)N(c3ccc(Cl)c(Cl)c3)C3CS(=O)(=O)CC32)c1 (stereo not drawn)	2	0
Cc1cc(NC(=O)c2ccccc2)cc(C)c1O	-1	-3
COc1ccc(Nc2ncc3c(n2)CCN(Cc2cc(OC)c(OC)cc2OC)C3)cc1	14	-4
Cc1sc(NC(=O)c2ccco2)c(C(c2cccnc2)N2CCN(c3ccccn3)CC2)c1C (stereo not drawn)	100*	-6
COc1cc(OC)c2ccc(=O)oc2c1C(CCN1CCCC(C)C1)c1ccc2c(c1)OCO2 (stereo not drawn)	17	-8
Cc1ccccc1Cn1cc(SCC(=O)NCc2ccco2)c2ccccc21	86*	-1
CC(=O)N1CCCC(c2ccnc(Nc3cccc(F)c3)n2)C1 (stereo not drawn)	32	-2
CC1=C(C(=O)Nc2ccccn2)C(c2ccccc2)C2=C(CCCC2=O)N1 (stereo not drawn)	-1	52*
CCn1cc(/C=C2\C(=O)NC(=O)N(c3ccc(F)cc3)C2=O)c2ccccc21	8	-4
CCOc1cccc(C(Nc2ccccn2)c2ccc3ccc(C)nc3c2O)c1O (stereo not drawn)	67*	-7
OCCCNc1nc(-c2ccccc2Cl)c2cc(Br)ccc2n1	51*	-4
CN(C)c1ccc(C(O)c2nc3ccccc3n2Cc2ccccc2)cc1 (stereo not drawn)	50*	-7
COc1ccccc1CN1CCC(C(=O)NCCc2ccccc2)CC1	-8	-4
CCCCOc1ccc(C2=N/C(=C/c3cccc(OC)c3OC)C(=O)O2)cc1	6	0
Cc1ccc(Cl)cc1N1CCN(CC(O)COc2ccccc2[N+](=O)[O-])CC1 (stereo not drawn)	91*	6
SMILES	mHTT-CaM PPI inh	Pf apPOL block
COc1cc(/C=c2\sc3nc4ccccc4n3c2=O)cc(Br)c1O	4	-11
O=c1[nH]c2ccc(Br)cc2c(-c2ccccc2)c1[N+](=O)[O-]	8	-8
NC(=O)c1c(NC(=O)c2ccco2)sc2c1CCC2	2	0
O=C1CSC(c2ccc(F)cc2)N1Cc1ccccc1 (stereo not drawn)	-5	0
CC(C)N1CC=C2C(C#N)=C(N)C(C#N)(C#N)C(c3ccc(F)cc3F)C2C1 (stereo not drawn)	13	0
O=C(O)c1ccccc1C(=O)c1ccc(N2CCCCC2)c([N+](=O)[O-])c1	3	-10
O=C1NC(c2cccs2)C(C(=O)c2cccs2)=C1O (stereo not drawn)	6	.
COc1ccc(-c2[nH]ncc2-c2cnn(-c3ccccc3)c2)c(O)c1C	17	3
CC1=NOC(=O)/C1=C/c1ccc(-c2ccc3c(c2)COC3=O)o1	-1	-5
CCOc1ccc2sc(C=NCc3ccc(F)cc3)c(O)c2c1	45	2
Cc1cccc(NC2=C(N3CCOCC3)C(=O)c3ccccc3C2=O)c1	29	-3
CCn1cc(CN2CCC(C(=O)NCc3ccc(OC)cc3)CC2)c2cc(OC)ccc21	20	1
CCSC1=C(C#N)C2(CCCC2)C(C#N)=C(N)N1	2	2
O=C(c1ccc2c(c1)C1C=CCC1C(c1ccc([N+](=O)[O-])cc1)N2)N1CCCC1 (stereo not drawn)	48	-17
Cc1ccc(-c2n[nH]c3c2CN(C(=O)c2cccn2C)CC3)cc1	55*	-12
COc1ccc(N2CCN(C(=O)C3CCN(c4nnc(-c5ccccc5)o4)CC3)CC2)cc1	7	-2
COc1ccc(C(=O)C=Cc2ccc3c(c2)OCCO3)c(OCc2ccccc2)c1	16	-22
COc1cc(C=Nc2ccc(Cl)c(Cl)c2)ccc1O	2	3
CCN(CC)Cc1cc(Cl)c2cccnc2c1O	100*	0
COc1ccc(NC(=O)C2CC2)c2ncccc12	11	-2
CCN(CC)c1ccc(Nc2nc(-c3ccccn3)cs2)cc1	100*	-4
Cc1sc2cc(C(=O)N3CCOCC3)[nH]c2c1CN1CCCC1	24	-3
COc1ccc(C2C=C(c3ccc(Cl)cc3)Nc3ncnn32)c(OC)c1OC (stereo not drawn)	89*	-3
